Source: PubChem BioAssay (Tox21)
Results filed as inconclusive are left out. Where a call stands in place of a potency, no number is given. Active and inactive are the calls of the source. Unless noted, calls follow the shape of the dose curve; as a rule, active = well fitted curve in the direction sought with a large enough effect in the repeat runs; inconclusive = weak or mixed curves; inactive = no such curve, though single readings can be large; an effect the other way counts as inactive or inconclusive.

Key:
[1] = qHTS assay to identify aromatase inhibitors - cell viability counter screen (AID 743084);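 also: cells stimulated with testosterone during compound exposure; nearly all actives have a fitted effect of over 55% in size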; also: potency is read from the fitted curve at half-maximal effect
[2] = target: Aryl hydrocarbon receptor (Homo sapiens) (UniProt P35869); assay: qHTS assay to identify small molecule that activate the aryl hydrocarbon receptor (AhR) signaling pathway (AID 743085); also: nearly all actives have a fitted effect of over 15% in size; also: potency is read from the fitted curve at half-maximal effect;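 as to activation: HG2L7.5c1 human HepG2 liver cells with stably integrated DRE-driven firefly reporter; series mostly up to about 70 µM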
How it was run: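 A multiplexed format paired cell viability (CellTiter-Fluor fluorescence) with AhR-dependent luciferase output (ONE-Glo luminescence) in the same wells of HepG2 DRE-luc cells after 24 h compound exposure at 37C.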

[3] = qHTS assay to identify small molecule that activate the aryl hydrocarbon receptor (AhR) signaling pathway - cell viability counter screen (AID 743086); also: nearly all actives have a fitted effect of over 45% in size; also: potency is read from the fitted curve at half-maximal effect
How it was run: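 HepG2-AhR-luc (HG2L7.5c1) cells, 4000/well, treated 24 h at 37 C with compound; viability measured as CellTiter-Fluor fluorescence after 30 min in the same wells as the luciferase read.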

[4] = target: Peroxisome proliferator-activated receptor gamma (Homo sapiens) (UniProt P37231); assay: qHTS assay to identify small molecule agonists of the peroxisome proliferator-activated receptor gamma (PPARg) signaling pathway (AID 743094; active = well fitted activation curve with a large enough effect in the signal ratio in the repeat runs, not every such curve was filed as active; the % refers to the signal ratio)
How it was run: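 Stably transfected HEK293H cells (GeneBLAzer PPARg UAS-bla) were incubated with test substances for 17 h at 37C after a 5 h pre-incubation; beta-lactamase activity was then detected by FRET substrate fluorescence.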

[5] = qHTS assay to identify small molecule antagonists of the peroxisome proliferator-activated receptor gamma (PPARg) signaling pathway - cell viability counter screen (AID 743194); also: nearly all actives have a fitted effect of over 55% in size; also: potency is read from the fitted curve at half-maximal effect
How it was run: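 Cytotoxicity counter screen in PPARg-bla HEK293H cells, same wells as reporter assay. Compounds plus 50 nM rosiglitazone (final) for 17 h at 37 C, then viability read by CellTiter-Glo luminescence.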

[6] = qHTS assay for small molecule agonists of the antioxidant response element (ARE) signaling pathway (AID 743202; active = well fitted activation curve with a large enough effect in the signal ratio in the repeat runs, not every such curve was filed as active; the % refers to the signal ratio; also: potency is read from the fitted curve at half-maximal effect)
How it was run: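 Agonist mode reporter screen: HepG2 cells with ARE-controlled beta-lactamase are incubated with test compounds for 16 h at 37 C, and beta-lactamase activity is measured as fluorescence of cleaved B/G FRET substrate.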

[7] = qHTS assay to identify small molecule antagonists of the peroxisome proliferator-activated receptor delta (PPARd) signaling pathway - cell viability counter screen (AID 743213); also: nearly all actives have a fitted effect of over 50% in size
How it was run: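 PPARd-bla HEK293H cells were treated with compounds plus agonist L165041 (300 nM final) for 17 h at 37 C. Viability was then read in the same wells by CellTiter-Glo luminescence after 30 min at room temperature.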

[8] = qHTS assay to identify small molecule agonists of the farnesoid-X-receptor (FXR) signaling pathway - cell viability counter screen (AID 743218); also: nearly all actives have a fitted effect of over 45% in size
How it was run: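 In GeneBLAzer FXR-UAS-bla HEK 293T cells, compounds act for 16 h at 37 C. Cell viability is then scored in the reporter wells by CellTiter-Glo, 30 min at RT, luminescence.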

[9] = target: Bile acid receptor (Homo sapiens) (UniProt Q96RI1); assay: qHTS assay to identify small molecule agonists of the farnesoid-X-receptor (FXR) signaling pathway (AID 743220; active = well fitted activation curve with a large enough effect in the signal ratio in the repeat runs, not every such curve was filed as active; the % refers to the signal ratio)
How it was run: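 Beta-lactamase reporter under UAS control in GeneBLAzer FXR HEK 293T cells (5000/well) measured with LiveBLAzer FRET substrate after 2 h at room temperature. Compound exposure lasted 16 h at 37C.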

[10] = qHTS assay to identify small molecule antagonists of the farnesoid-X-receptor (FXR) signaling pathway - cell viability counter screen (AID 743221; active = well fitted cell-killing curve with a large enough effect in the repeat runs, not every such curve was filed as active; also: nearly all actives have a fitted effect of over 50% in size)
How it was run: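 Cytotoxicity is taken from ATP luminescence (CellTiter-Glo, 30 min, room temperature) in FXR-bla HEK 293T cells previously incubated 16 h at 37 C with compound and chenodeoxycholic acid at 50 uM final.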

[11] = qHTS assay for small molecule agonists of the antioxidant response element (ARE) signaling pathway - cell viability counter screen (AID 743203; calls by dose curve; also: nearly all actives have a fitted effect of over 55% in size; also: potency is read from the fitted curve at half-maximal effect)
How it was run: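 Cells (ARE-bla HepG2, 2,000/well) receive DMSO-dissolved compounds after a 5 hrs rest. Plates incubate 16 hrs at 37C/5% CO2. CellTiter-Glo luminescence is then recorded after 30 min at room temperature.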

[12] = qHTS assay for small molecule activators of the heat shock response signaling pathway (AID 743210; active = well fitted activation curve with a large enough effect in the signal ratio in the repeat runs, with a control signal flat, not every such curve was filed as active; the % refers to the signal ratio; also: potency is read from the fitted curve at half-maximal effect;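 as to activation: HeLa cells with beta-lactamase reporter driven by heat shock elements; series mostly up to about 63 µM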)
How it was run: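 Quantitative high-throughput format using an engineered HeLa line in which heat shock response elements drive beta-lactamase; after 5 h with compound, cells received a B/G FRET substrate and fluorescence was read.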

[13] = qHTS assay to identify small molecule agonists of the peroxisome proliferator-activated receptor delta (PPARd) signaling pathway - cell viability counter screen (AID 743211); also: nearly all actives have a fitted effect of over 55% in size
How it was run: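 Tox21 library compounds, delivered in DMSO, were incubated 17 h with PPARd-bla HEK293H cells; cytotoxicity was taken from CellTiter-Glo luminescence read 30 min after reagent addition.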

[14] = target: Vitamin D3 receptor (Homo sapiens) (UniProt P11473); assay: qHTS assay to identify small molecule agonists of the vitamin D receptor (VDR) signaling pathway (AID 743222; calls by dose curve)
How it was run: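 Agonist activity measured in VDR-bla reporter cells. Exposure 16 h, 37C, 5% CO2; detection by B/G FRET substrate, 2 h RT.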

[15] = target: Peroxisome proliferator-activated receptor gamma (Homo sapiens) (UniProt P37231); assay: qHTS assay to identify small molecule antagonists of the peroxisome proliferator-activated receptor gamma (PPARg) signaling pathway (AID 743191; calls by dose curve; also: series mostly up to about 63 µM; nearly all actives have a fitted effect of over 30% in size)
How it was run: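 GeneBLAzer PPARg UAS-bla HEK293H cells, 5 h post-plating, exposed to compounds 17 h at 37C. LiveBLAzer B/G FRET substrate added for 1 h at room temperature; beta-lactamase reporter read by fluorescence intensity.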

[16] = qHTS assay for small molecule activators of the heat shock response signaling pathway - cell viability counter screen (AID 743209); also: nearly all actives have a fitted effect of over 50% in size; also: potency is read from the fitted curve at half-maximal effect
How it was run: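 Quantitative HTS format, Tox21 10K library. HeLa cells carrying an HSE-driven beta-lactamase reporter were treated 5 h at 37 C, then assessed for viability by CellTiter-Glo luminescence.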

[17] = target: Peroxisome proliferator-activated receptor delta (Homo sapiens) (UniProt Q03181); assay: qHTS assay to identify small molecule agonists of the peroxisome proliferator-activated receptor delta (PPARd) signaling pathway (AID 743212; calls by dose curve)
How it was run: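 Quantitative high-throughput agonist screen in a HEK293H beta-lactamase reporter line under UAS control. Compounds in DMSO, at 37 C. Fluorescence read after 2 h with FRET substrate at room temperature.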

[18] = target: Peroxisome proliferator-activated receptor delta (Homo sapiens) (UniProt Q03181); assay: qHTS assay to identify small molecule antagonists of the peroxisome proliferator-activated receptor delta (PPARd) signaling pathway (AID 743215; active = well fitted inhibition curve with a large enough effect in the signal ratio in the repeat runs, not every such curve was filed as active; the % refers to the signal ratio;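 also: cells stimulated with agonist L165041 at 300 nM final during compound exposure; series mostly up to about 62 µM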)
How it was run: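 Antagonist-mode beta-lactamase reporter screen: HEK293H cells with UAS-bla under PPARd control, stimulated by 300 nM L165041 (final) alongside test compound for 17 h at 37 C, then FRET fluorescence after 2 h substrate incubation.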

[19] = target: Bile acid receptor (Homo sapiens) (UniProt Q96RI1); assay: qHTS assay to identify small molecule antagonists of the farnesoid-X-receptor (FXR) signaling pathway (AID 743217; active = well fitted inhibition curve with a large enough effect in the signal ratio in the repeat runs, not every such curve was filed as active; the % refers to the signal ratio)
How it was run: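 Beta-lactamase reporter under UAS control in HEK 293T cells; compound exposure 16 h at 37 °C in the presence of chenodeoxycholic acid (50 uM final); signal from B/G FRET substrate after 2 h at room temperature.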

[20] = target: Vitamin D3 receptor (Homo sapiens) (UniProt P11473); assay: qHTS assay to identify small molecule antagonists of the vitamin D receptor (VDR) signaling pathway (AID 743223; active = well fitted inhibition curve with a large enough effect in the signal ratio in the repeat runs, not every such curve was filed as active; the % refers to the signal ratio)
How it was run: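 Quantitative HTS in VDR-bla reporter cells stimulated with 1alpha,25-dihydroxyvitamin D3, 3 nM final. Compound exposure 16 h, 37C, 5% CO2. Read-out: beta-lactamase FRET substrate fluorescence, 2 h RT.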

Sequence of Peroxisome proliferator-activated receptor gamma (Homo sapiens) (P37231 whole entry, looked up): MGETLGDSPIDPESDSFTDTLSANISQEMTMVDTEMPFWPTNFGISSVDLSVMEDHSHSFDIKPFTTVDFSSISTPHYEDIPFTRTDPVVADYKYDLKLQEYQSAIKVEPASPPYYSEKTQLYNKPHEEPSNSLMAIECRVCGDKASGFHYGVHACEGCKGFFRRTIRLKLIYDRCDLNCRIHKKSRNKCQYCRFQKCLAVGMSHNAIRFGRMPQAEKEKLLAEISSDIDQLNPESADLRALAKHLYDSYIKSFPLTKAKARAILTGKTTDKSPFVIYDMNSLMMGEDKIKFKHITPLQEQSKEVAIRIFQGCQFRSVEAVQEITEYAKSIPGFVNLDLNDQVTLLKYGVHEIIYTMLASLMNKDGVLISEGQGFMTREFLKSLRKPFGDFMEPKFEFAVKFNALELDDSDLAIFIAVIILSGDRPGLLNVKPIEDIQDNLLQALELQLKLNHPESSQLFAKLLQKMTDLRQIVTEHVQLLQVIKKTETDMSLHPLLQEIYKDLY
Sequence of Aryl hydrocarbon receptor (Homo sapiens) (P35869 whole entry, looked up): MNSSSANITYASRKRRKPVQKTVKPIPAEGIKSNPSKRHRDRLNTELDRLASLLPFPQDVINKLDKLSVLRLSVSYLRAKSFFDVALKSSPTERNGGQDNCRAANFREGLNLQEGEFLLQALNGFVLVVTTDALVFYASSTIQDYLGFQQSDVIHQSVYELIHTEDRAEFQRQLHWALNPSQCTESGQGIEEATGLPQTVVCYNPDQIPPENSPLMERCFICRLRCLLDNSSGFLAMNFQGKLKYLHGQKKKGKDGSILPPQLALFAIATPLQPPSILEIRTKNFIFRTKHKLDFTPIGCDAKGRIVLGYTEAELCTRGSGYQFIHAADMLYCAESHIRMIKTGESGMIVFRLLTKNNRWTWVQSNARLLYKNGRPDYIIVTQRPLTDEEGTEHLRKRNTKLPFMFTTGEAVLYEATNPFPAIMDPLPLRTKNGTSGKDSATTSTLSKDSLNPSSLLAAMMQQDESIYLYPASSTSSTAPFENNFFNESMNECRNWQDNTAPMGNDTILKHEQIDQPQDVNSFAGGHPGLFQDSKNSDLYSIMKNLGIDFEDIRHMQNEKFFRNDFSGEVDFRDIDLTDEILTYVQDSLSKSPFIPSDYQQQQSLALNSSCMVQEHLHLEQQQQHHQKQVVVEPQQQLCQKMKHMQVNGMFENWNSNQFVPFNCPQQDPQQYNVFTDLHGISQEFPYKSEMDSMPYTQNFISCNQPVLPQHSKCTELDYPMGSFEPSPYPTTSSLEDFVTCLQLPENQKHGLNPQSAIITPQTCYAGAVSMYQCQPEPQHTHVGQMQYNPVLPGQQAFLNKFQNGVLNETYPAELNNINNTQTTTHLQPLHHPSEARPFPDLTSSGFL
Sequence of Vitamin D3 receptor (Homo sapiens) (P11473 whole entry, looked up): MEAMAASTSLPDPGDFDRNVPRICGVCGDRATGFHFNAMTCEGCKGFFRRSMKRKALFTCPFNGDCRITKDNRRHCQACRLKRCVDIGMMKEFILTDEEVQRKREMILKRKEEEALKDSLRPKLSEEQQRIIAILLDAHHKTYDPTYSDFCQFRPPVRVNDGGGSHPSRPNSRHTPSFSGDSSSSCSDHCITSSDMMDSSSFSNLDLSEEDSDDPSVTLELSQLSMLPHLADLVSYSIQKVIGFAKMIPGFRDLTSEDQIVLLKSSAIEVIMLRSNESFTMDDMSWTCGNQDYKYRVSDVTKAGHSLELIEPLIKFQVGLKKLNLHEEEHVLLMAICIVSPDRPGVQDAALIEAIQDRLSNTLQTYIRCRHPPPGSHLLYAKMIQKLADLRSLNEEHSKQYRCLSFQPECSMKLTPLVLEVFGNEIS
Sequence of Bile acid receptor (Homo sapiens) (Q96RI1 whole entry, looked up): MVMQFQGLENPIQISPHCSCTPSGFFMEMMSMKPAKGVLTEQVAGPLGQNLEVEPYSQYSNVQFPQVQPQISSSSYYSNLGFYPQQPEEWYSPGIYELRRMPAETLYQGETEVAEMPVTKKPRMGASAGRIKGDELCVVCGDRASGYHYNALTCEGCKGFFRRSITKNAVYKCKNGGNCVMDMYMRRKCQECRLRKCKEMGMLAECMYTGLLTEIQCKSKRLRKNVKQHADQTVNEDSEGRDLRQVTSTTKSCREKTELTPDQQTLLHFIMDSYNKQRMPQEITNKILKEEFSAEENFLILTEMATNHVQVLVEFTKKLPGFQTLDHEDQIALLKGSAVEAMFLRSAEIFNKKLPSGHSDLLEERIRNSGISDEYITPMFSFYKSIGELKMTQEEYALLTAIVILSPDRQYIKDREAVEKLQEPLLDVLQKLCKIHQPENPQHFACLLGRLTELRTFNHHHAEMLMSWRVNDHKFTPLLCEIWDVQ
Sequence of Peroxisome proliferator-activated receptor delta (Homo sapiens) (Q03181 whole entry, looked up): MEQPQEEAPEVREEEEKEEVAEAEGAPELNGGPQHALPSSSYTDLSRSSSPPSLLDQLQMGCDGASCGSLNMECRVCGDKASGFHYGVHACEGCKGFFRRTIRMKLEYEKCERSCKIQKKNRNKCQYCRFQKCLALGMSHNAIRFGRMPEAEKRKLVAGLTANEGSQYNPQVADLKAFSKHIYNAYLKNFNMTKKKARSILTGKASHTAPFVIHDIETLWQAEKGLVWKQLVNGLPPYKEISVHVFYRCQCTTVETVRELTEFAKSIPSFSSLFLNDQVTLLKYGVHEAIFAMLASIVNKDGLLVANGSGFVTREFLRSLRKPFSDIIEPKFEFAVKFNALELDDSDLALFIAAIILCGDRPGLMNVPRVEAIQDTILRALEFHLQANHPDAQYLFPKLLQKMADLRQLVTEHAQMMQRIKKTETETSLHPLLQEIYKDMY

Compound | Potency [1] | Potency [2] | Potency [3] | Potency [4] | Potency [5] | Potency [6] | Potency [7] | Potency [8] | Potency [9] | Potency [10] | Potency [11] | Potency [12] | Potency [13] | Potency [14] | Potency [15] | Potency [16] | Potency [17] | Potency [18] | Potency [19] | Potency [20]
O=[N+]([O-])c1cc(Cl)c(Cl)c(Cl)c1Cl | 60.9 µM (active) | inactive | inactive | inactive | inactive | 3.42 µM (active) | inactive | inactive | inactive | inactive |  |  |  |  |  |  |  |  |  | 
O=C(OCC1CO1)C1CCCCC1C(=O)OCC1CO1 (configuration not stated) | 48.6 µM (active) | inactive | inactive | inactive | inactive | 48.6 µM (active) | inactive | inactive |  | inactive | inactive | inactive | inactive | inactive |  |  |  |  |  | 
O=C(O)c1c(Cl)cccc1Cl | inactive | inactive | inactive | inactive | inactive | inactive | inactive | inactive | inactive |  |  | inactive | inactive |  | inactive | inactive | inactive | inactive | inactive | 
O=C(c1ccc(O)cc1O)c1ccc(O)cc1O | inactive | 21.7 µM (active) | inactive | inactive | inactive |  |  |  | inactive | inactive | inactive |  | inactive | inactive |  | inactive | inactive | inactive | inactive | 
CC(=O)OCC(C)OC(C)=O (configuration not stated) | inactive | inactive | inactive | inactive | inactive |  | inactive |  | inactive | inactive | inactive |  | inactive | inactive | inactive | inactive | inactive | inactive | inactive | inactive
Clc1ccc2nsnc2c1NC1=NCCN1 | inactive | inactive | inactive | inactive | inactive |  | inactive | inactive | inactive | inactive | inactive | inactive | inactive | inactive | inactive | inactive | inactive | inactive | inactive | 
CCCCN(CCCC)C(=O)N(CCCC)CCCC | inactive | inactive | inactive | inactive | inactive |  | inactive | inactive |  |  | inactive | inactive | inactive | inactive | inactive | inactive | inactive | inactive | inactive | 
NNC(=O)c1cccc(C(=O)NN)c1 | inactive | 27.3 µM (active) | inactive | inactive | inactive | inactive | inactive | inactive | inactive | inactive |  | inactive | inactive | inactive | inactive |  | inactive | inactive | inactive | 
N=C1C=CC(=C(c2ccc(N)cc2)c2ccc(N)cc2)C=C1 | 8.63 µM (active) | inactive | 17.2 µM (active) | inactive | 6.92 µM (active) |  |  |  |  |  | 61.1 µM (active) |  |  |  |  | 30.9 µM (active) | inactive |  |  | 
C[C@@H]1C[C@H]2[C@@H]3CCC4=CC(=O)C=C[C@]4(C)[C@@]3(Cl)[C@@H](O)C[C@]2(C)[C@@]1(OC(=O)c1ccco1)C(=O)CCl | inactive | inactive | inactive | inactive |  | 13.3 µM (active) |  |  |  | inactive |  | 31.6 µM (active) |  | inactive | inactive | inactive |  | inactive |  | 
C[C@]12CCC(=O)C=C1CC[C@@H]1[C@@H]2[C@@H](O)C[C@@]2(C)[C@H]1CC[C@]2(O)C(=O)COC(=O)CCC(=O)O | inactive | inactive | inactive | inactive | inactive | inactive | inactive | inactive | inactive | inactive | inactive |  | inactive | inactive |  | inactive |  |  | inactive | inactive
CCC(N)(CO)CO | inactive | inactive | inactive | inactive | inactive |  |  | inactive |  |  | inactive | inactive | inactive | inactive | inactive | inactive | inactive | inactive |  | inactive
Nc1c(Cl)cc(Cl)cc1Cl | inactive | inactive | inactive | inactive | inactive | inactive |  | inactive | inactive |  | inactive | inactive | inactive | inactive | inactive | inactive | inactive | inactive | inactive | 
Cn1cc(C(=O)[C@@H]2CCc3nc[nH]c3C2)c2ccccc21 | inactive | inactive | inactive | inactive | inactive | inactive |  | inactive | inactive |  | inactive |  | inactive | inactive |  | inactive | inactive |  | inactive | inactive
O=[N+]([O-])c1ccccc1Nc1ccccc1 | inactive | inactive | inactive | inactive | inactive | inactive | inactive | inactive |  | inactive | inactive | inactive | inactive | inactive | inactive | inactive |  |  |  | inactive
O=C(c1ccc(F)cc1)C1CCN(CCn2c(=O)[nH]c3ccccc3c2=O)CC1 | inactive | inactive | inactive | inactive | inactive | inactive | inactive | inactive |  | inactive | inactive | inactive |  |  |  |  | inactive | inactive |  | 
